# The entries come from a sample that favours hits as a whole.
# Dicer processing – blocks human Dicer maturation of pre-miR-21; Q9UPY3; cat-ELCCA pre-miR-21 Dicer processing, chemiluminescence; stronger effect = higher value; z-score at 25 µM; 47,000 tested, 6% active; in the data active means z-score above about 3, passing the limit was not always enough;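 further: plate controls were vehicle for no effect and no enzyme for full effect; higher signal means more uncleaved substrate so more Dicer inhibition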
# Active calls of the source: *.
SMILES,Dicer processing
N/C(Cc1csc2ccccc12)=N\O,0.88
O=c1c2ccccc2c2n[nH]c(O)c3ccc(=NC4CCCCC4)c1c32,-0.55
COc1cccc(/C=N/NC(=S)NCCc2ccccc2)c1OC,-1.4
Cn1c(=O)c2c(ncn2CC(=O)Nc2ccc(F)cc2F)n(C)c1=O,0.42
CCOC(=O)C1=NOC2C(=O)N(c3ccc(OC)cc3)C(=O)C12 (stereo unspecified),-0.1
Cc1ccc2ccc(C(Nc3ccccn3)c3ccccc3C)c(O)c2n1 (stereo unspecified),0.11
O=C(CSc1nnc2sc3ccccc3n12)Nc1nc2c(s1)CCCC2,2.8
COc1ccc(C2N(S(=O)(=O)c3ccc(C)cc3)CCN2S(=O)(=O)c2ccc(C)cc2)cc1,3.7*
Cn1c(=O)c2c(c3ccccc31)OC(=O)CC2c1ccco1 (stereo unspecified),-1
C=CCN1C(=O)C(O)(CC(=O)c2c(C)cc(C)cc2C)c2ccccc21 (stereo unspecified),0.2
CC1=CC(C)C2(CO)COC(c3ccc(O)cc3)C1C2C (stereo unspecified),3.9*
Cc1nc2n(CC(=O)N3CCCC3)c3ccccc3n2n1,2.1
Cc1ccc(C2CC(C(F)(F)F)n3ncc(C(=O)N4CCCCC4)c3N2)cc1 (stereo unspecified),3*
O=c1oc(-c2ccccc2Cl)nc2ccc(I)cc12,2.7
O=C(CSc1nnc2ccccn12)Nc1nc(-c2ccc(Cl)cc2)ns1,-2.9
O=C(O)c1cc(NC(=O)C2CCN(c3nccc(C(F)(F)F)n3)CC2)ccc1N1CCOCC1,-0.66
NC(=O)C1CCN(CN2C(=O)c3ccccc3C2=O)CC1,-0.15
Cc1ccc2oc(-c3ccc(N)cc3)nc2c1,2.9
C=CCN1C(=O)C(O)(CC(=O)c2ccc(CC)cc2)c2ccccc21 (stereo unspecified),3.2*
O=C1ON=C(c2ccccc2)/C1=C1\SC(C(=O)c2ccccc2)=NN1c1ccccc1,3.5*
COC(=O)COc1ccc2c(=O)c(Oc3ccc(F)cc3)c(C)oc2c1,0.1
O=S(=O)(c1cccc(C(F)(F)F)c1)N(Cc1ccc2c(c1)OCO2)c1ccc(F)cc1,-1.5
Cc1cccn2cc(-c3cccc(S(=O)(=O)N4CCCC4)c3)nc12,-0.04
CN=C(Nc1cccc(Cl)c1)SC,1
COCCOC(=O)C1=C(C)NC2=C(C(=O)CC(c3ccccc3)C2)C1c1ccccc1F (stereo unspecified),8.1
SMILES,Dicer processing
COC(=O)c1ccc(COc2ccc3c(=O)c(-c4ccc(Cl)cc4)coc3c2)cc1,0.89
Cc1ccc(-n2ncc3c2ncn2c(COc4ccccc4C)nnc32)cc1,0.39
COc1cccc(OCc2nc(-c3ccccc3)no2)c1,1.2
CC(C)N(Cc1ccc(N(C)C)cc1)C(=S)Nc1ccc(F)cc1,0.57
CCOC(=O)c1c(C)oc2ccc(OC(=O)N3CCOCC3)cc12,1.5
Clc1cccc(CSC2=NCCN2)c1,-0.28
Cc1ccccc1CSc1nnc(CCN)o1,-0.12
COc1ccccc1C(C[N+](=O)[O-])c1c(N)n(C)c(=O)n(C)c1=O (stereo unspecified),-1.7
Cc1c(NC(=O)C2CCCCC2C(=O)O)c(=O)n(-c2ccccc2)n1C (stereo unspecified),-0.14
Cc1ccc2c(c1)C(C)(c1ccccc1)CC(C)(C)N2C(=O)CSc1nncn1C (stereo unspecified),5.6*
Cc1cc(Br)ccc1Nc1ncnc(-n2cccc2)n1,-1.4
Cc1nc(-c2ccc(-c3ccccc3)cc2)cs1,0.49
O=C1Nc2ccccc2/C1=C/c1c(Sc2ccc(Cl)cc2)nc2sccn12,5.7*
O=C1CC(NCc2ccc(Cl)cc2)C(=O)N1c1ccc(Br)cc1 (stereo unspecified),-3.3
COC(=O)C1=C(C)NC2=C(C(=O)CC(c3ccc(Cl)cc3)C2)C1c1ccccc1Cl (stereo unspecified),3.4*
Cc1ccccc1C1=NC(C(F)(F)F)(C(F)(F)F)N=C(N(C)C)O1,-0.4
O=C(Oc1ccccc1/C=N/N=C1\SCC(=O)N1c1cccc(F)c1)C1CC1,5.3
CNC(=O)c1ncnnc1N(C)C(=O)NCc1ccccc1,0.99
CCCc1noc(-c2ccc(OC)c(OC)c2)n1,-0.64
CCn1c(NC(C)c2cc(Cl)ccc2O)nc2ccccc21 (stereo unspecified),2.3
c1cc2c(cc1-c1csc(-c3ccc4c(c3)OCCO4)n1)OCO2,-0.55
CCn1c(-c2cccs2)n[nH]c1=S,1.6
Cc1ccc(C)c(-c2csc(Nc3ccc(S(N)(=O)=O)cc3)n2)c1,5.1*
NC(=O)c1nnn(Cc2ccccc2Cl)c1N,0.22
Cc1cc(NNC(=O)Nc2ccc(Cl)cc2)nc2c1c(C)nn2C,0.76
SMILES,Dicer processing
O=C(c1nc(SCc2cccc(F)c2)n2ccccc12)C(F)(F)F,0.76
Cc1[nH]nc(-c2ccc(O)c(C)c2O)c1Oc1ccccc1,3.1*
COc1ccc(-c2sc(/N=C/c3cccs3)c(C#N)c2C)cc1OC,1.1
CC1CC(=O)c2cnn(-c3nc4ccccc4s3)c2C1 (stereo unspecified),3*
C=CCOc1cccc(C(Nc2cccc(C)n2)c2ccc3cccnc3c2O)c1 (stereo unspecified),1.4
CSc1nnc(Nc2ccc(Cl)cc2Cl)s1,3.9*
COCCCNC(=S)N/N=C/c1ccc[nH]1,-3.9
O=C(CSc1nnc2ccccn12)Nc1ccc(-c2nc3ccccc3s2)cc1,3.5*
O=C(CSc1nc2c(c(=O)[nH]1)CSC2)c1ccc(Cl)cc1,1.4
Cc1nc(/N=C(\N)NC(=O)Nc2ccc(Cl)cc2)sc1Br,-1.4
N#Cc1cccc2c1-c1ccccc1C2=O,-1.3
CCOC(=O)c1ccc2c3c(onc13)-c1ccccc1C2=O,-1.1
COc1ccc(C2CC(=O)C3=C(C2)NC(C)=C(C(=O)OC(C)C)C3c2cccnc2)cc1 (stereo unspecified),0.39
CCOc1cc(C2NC(=O)c3c(sc4c3CCCC4)N2)ccc1O (stereo unspecified),1.8
C=CCN(c1ccccc1C(=O)NCC(=O)O)S(=O)(=O)c1ccccc1Cl,-0.43
Cc1ccc2oc(-c3ccccc3)cc(=O)c2c1,4.7*
CSc1nsc(SCC(=O)NC2=NC(=O)C(C)S2)n1 (stereo unspecified),-1.7
Cc1ccc(S(=O)(=O)Nc2cc(C)c(Br)cc2NS(=O)(=O)c2ccc(C)cc2)cc1,7.2
COC(=O)C1=C(C)NC2=C(C(=O)CC(c3ccccc3OC)C2)C1c1cccc(OC)c1OC (stereo unspecified),-0.37
O=C(O)c1ccc(Cn2cccn2)o1,1
Cc1ccc(-c2cc(-c3ccccc3)c(C#N)c(N)n2)cc1,-0.15
CCOC(=O)c1sc(NC(=O)CSc2nc(C)cc(C)n2)nc1C,1.8
O=C(NCc1ccccc1)C1CCC(C(=O)NCc2ccccc2)N1 (stereo unspecified),-0.39
C=CCn1c2ccccc2c2nnc(SCC(=O)Nc3nnc(C(C)C)s3)nc21,0.47
Cc1nc(C(F)(F)F)nc(Sc2n[nH]c(-c3cc(Cl)cc(Cl)c3)n2)c1C,-0.61
SMILES,Dicer processing
COc1ccccc1-c1nc2c3c4c(sc3ncn2n1)C(C)(C)NC(C)(C)C4,0.7
Cc1onc(-c2ccccc2)c1C(=O)N1CCN(C(=O)c2c(-c3ccccc3)noc2C)CC1,0.71
NS(=O)(=O)c1ccc(CNS(=O)(=O)Cc2ccccc2)cc1,-0.27
CSc1nnc2c(n1)OC(c1ccc(O)c(O)c1)Nc1ccccc1-2 (stereo unspecified),4.4*
Cc1csc2sc(/C=C(\C#N)S(=O)(=O)c3cccs3)c(C)c12,0.35
CC(C)(C)c1ccc(N2C(=N)SCC2=O)cc1,0.2
CCOC(=O)c1c(NC(=O)CSc2nnc(C)c(=O)[nH]2)sc2c1CCCC2,3.3*
CCSc1sc(C(=O)OC)c(-c2ccc(Cl)cc2)c1C#N,0.97
Cc1nc2ccc(Cc3ccc4nc(C)[nH]c4c3)cc2[nH]1,5*

# Bioassay records deposited in PubChem BioAssay by Center for Chemical Genomics, University of Michigan.
